In paper PMC6792352, “Limited Chemical Structural Diversity Found to Modulate Thyroid Hormone Receptor in the Tox21 Chemical Library” (Environmental Health Perspectives, 2019) one finds AC50 data, which are given here for 15 compounds.

Structures are written as SMILES.

The assay concerns thyroid hormone receptor (endogenous TRα and TRβ). Also on record: species or system GH3-TRE-Luc (rat pituitary); GH3-TRE-Luc luciferase reporter, antagonist mode against 1 nM T3, loss of signal, qHTS. To be noted: read-out: Average AC50 (uM) GH3-TRE-Antag, antagonist mode, 1 nM T3, no GH3 cytotoxicity hit.
In the case of `CCOC(=O)CS` [Acetic acid,mercapto-,ethylester], the half-maximal activity concentration (AC50) amounted to 73.6 µM.
With `CC(C)c1ccc2oc3nc(N)c(C(=O)O)cc3c(=O)c2c1` [Amlenanox] the figure was 32.7 µM.
With `CCN(CC)CCOc1ccc2c(c1)C(=O)c1cc(OCCN(CC)CC)ccc1-2` [Tilorone] the figure was 17.6 µM; with `Cc1occc1SSc1ccoc1C` [Bis(2-methyl-3-furyl)disulfide], 65.9 µM.
Consider `CCCCCCCC/C=C/CCCCCCCC(=O)OCCO` [Polyoxyethylene monoleate], for which the AC50 came out at 81.3 µM.
With `c1ccc(Nc2ccccc2)cc1` [Diphenylamine] the figure was 83.1 µM; with `CC#Cc1cc(C)nc(Nc2ccccc2)n1` [Mepanipyrim], 64.8 µM.
The value for `CCCOc1ccc2nc(NC(=O)OC)sc2c1` [Tioxidazole] was 2.52 µM; that for `C=C(C#N)C(=O)OCC` [Ethyl cyanoacrylate] was greater than 90 µM; that for `CC1(CO)CN(c2ccccc2)NC1=O` (stereo not drawn) [4-(Hydroxymethyl)-4-methyl-1-phenylpyrazolidin-3-one] was 82.6 µM.
With `O=[N+]([O-])c1c(Cl)c(Cl)c(Cl)c(Cl)c1Cl` [Pentachloronitrobenzene] the figure was greater than 90 µM; with `C=CCOC(=O)/C=C\C(=O)OCC=C` [Diprop-2-en-1-yl (2Z)-but-2-enedioate], 79.2 µM.
For the compound `CCCCCCCCCCCCCC(=O)OCC(O)CO` (stereo not drawn) [Tetradecanoic acid, 2,3-dihydroxypropyl ester], the AC50 is 61.9 µM.
The value for `CCCCCCCCCCO[C@@H]1O[C@H](CO)[C@@H](O)[C@H](O)[C@H]1O` [Decyl beta-D-glucopyranoside] was 68.4 µM.
The value for `C=C1C[C@@H]2[C@H](CC[C@]3(C)C(=O)CC[C@@H]23)[C@@]2(C)C=CC(=O)C=C12` [Exemestane] was 34.6 µM.
